PubChem BioAssay (NCI)
About 79,000 compounds went through this panel and 15% of them were active in at least one assay; those are over-represented in the sample as a whole. Unmarked numbers belong to inactive results. The source made the active and inactive calls. Rule as the data show it: active = growth inhibition above about 70%; inactive = the rest.

Test: NCI Yeast Anticancer Drug Screen. Data for the rad52 strain (AID 147);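 also: 0% = growth of vehicle-treated control cultures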
Details: S. cerevisiae rad52 mutant growth inhibition; at 1.2 µM; stronger effect = higher value
Method in brief: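 Yeast strain carrying a DNA damage repair alteration was exposed to test compounds. Growth inhibition was measured relative to vehicle-treated controls.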

SMILES | growth inhibition
S=C(S)NN1CCOCC1 | 84% (active)
COc1cc2c3c(cccc3c1)C(=O)N(CCN(C)C)C2=O | -43%
COC(=O)C1=C(C)NC(C)=C(C(=O)OCCCN2CCC(c3ccccc3)(c3ccccc3)CC2)C1c1cccc([N+](=O)[O-])c1 (stereo not given) | -8%
c1ccc2c(c1)Oc1cccc3cccc-2c13 | 5%
CN(C)CCOc1ccc2c(c1)C/C(=C/c1ncc([N+](=O)[O-])n1C)C2=O | 50%
Cc1ccc(CCC2=CCCc3c2ccc2ccccc32)cc1 | -1%
CNC(=O)OCc1c(COC(=O)NC)c(-c2ccc(Cl)c(Cl)c2)n2c1CCC2 | -21%
Clc1ccccc1C1OC1c1ccccc1Cl (stereo not given) | -29%
O=[N+]([O-])c1cc(CCl)ccc1CCl | 6%
O=C1C=CC(=O)c2c(O)c(Nc3ccc(OC(F)(F)F)cc3)c(Cl)c(O)c21 | 9%
S=c1[nH]nc(Nc2ccc(Cl)cc2)s1 | -6%
Cn1ccnc1Oc1ccc(Cl)cc1 | -7%
BrCc1cccc2ccc3cccc(CBr)c3c12 | -3%
O=C1c2ccccc2-c2nc3ccccc3nc21 | -27%
CCCCCCCCCCCCCCCCCCNC | 15%
Oc1ccc(NCn2c(=S)sc3ccccc32)cc1 | -1%
O=C1C2CC[C@@H]3C(=O)C(Cl)(Cl)[C@@H]3CCC2C1(Cl)Cl (stereo not given in full) | 12%
CC[n+]1ccc2c(C)c3[nH]c4ccc(O)cc4c3c(C)c2c1 | 5%
Cc1ccc(-n2cc(-c3ccc(Cl)cc3)c(C#N)c2N)cc1 | 0%
CC(=O)[O][Bi]([c]1ccccc1)[c]1ccccc1 | 31%

SMILES | growth inhibition
CC1=C(SCCO)C(=O)c2ccccc2C1=O | -4%
C/C(=N\O)C1CC2C=C(C#N)C1N(Cc1ccccc1)C2 (stereo not given) | -5%
CC(Br)C(=O)c1ccc2cc(Br)c3ccccc3c2c1 (stereo not given) | -2%
Nc1nc(-c2cccnc2)cc(-c2cc(-c3cccnc3)nc(N)n2)n1 | 0%
CC(C)=CC(=O)O[C@@H]1CC(C)(C)CC2C3=CCC4[C@]56CC[C@](O)(OC5)C(C)(C)C6CC[C@@]4(C)C3(C)CC[C@]21C(=O)O (stereo not given in full) | 2%
CCC(C)COC(=O)c1ccc(N=Cc2ccc(C=Nc3ccc(C(=O)OCC(C)CC)cc3)cc2)cc1 (stereo not given) | -2%
Oc1cccc2c(Cl)ccnc12 | 42%
O=C(O)c1cccc(-c2c3ccc(=O)cc-3oc3cc(O)ccc23)c1 | -4%
CN(CCc1ccccn1)c1ccc2c(c1)Cc1ccccc1-2 | 1%
Cc1cc(S(=O)(=O)/N=C(/NN)NNc2cccc(C(F)(F)F)n2)c(S)cc1Cl | 1%
O=C1C2C(C(=O)N1c1ccc(OCc3ccccc3)cc1)C1c3ccccc3C2C2CCCCN21 (stereo not given) | -3%
Nc1ccccc1CC(O)C(=O)O (stereo not given) | 0%
O=C(O)C1CCCCC1c1c2ccc(=O)c(O)c-2oc2c(O)c(O)ccc12 (stereo not given) | -18%
Cc1ccc2ccc(O)cc2c1 | -31%
O=C1C(=O)c2ccccc2C=C1[N+](=O)[O-] | 3%
COC(=O)c1ccc(NCC2=CC(=O)C=CC2=O)cc1O | 13%
C(CCSC1=NCCN1)CSC1=NCCN1 (tested in a mixture with another compound) | 20%
N#Cc1c(N)[nH]c2ccc(Sc3ccccc3)cc12 | 1%
CCNc1nnc(CSc2nc(-c3ccccc3)c(-c3ccccc3)[nH]2)s1 | -6%
CC[C@@]1(O)C(=O)OCc2c1cc1n(c2=O)Cc2cc3c(N)cccc3nc2-1 | 54%

Same assay, conditions: S. cerevisiae rad52 mutant growth inhibition; at 3.7 µM; stronger effect = higher value

SMILES | growth inhibition
S=C(S)NN1CCOCC1 | 68%
COc1cc2c3c(cccc3c1)C(=O)N(CCN(C)C)C2=O | -14%
COC(=O)C1=C(C)NC(C)=C(C(=O)OCCCN2CCC(c3ccccc3)(c3ccccc3)CC2)C1c1cccc([N+](=O)[O-])c1 (stereo not given) | 2%
c1ccc2c(c1)Oc1cccc3cccc-2c13 | 3%
CN(C)CCOc1ccc2c(c1)C/C(=C/c1ncc([N+](=O)[O-])n1C)C2=O | 70% (active)
Cc1ccc(CCC2=CCCc3c2ccc2ccccc32)cc1 | -3%
CNC(=O)OCc1c(COC(=O)NC)c(-c2ccc(Cl)c(Cl)c2)n2c1CCC2 | -27%
Clc1ccccc1C1OC1c1ccccc1Cl (stereo not given) | -38%
O=[N+]([O-])c1cc(CCl)ccc1CCl | 11%
O=C1C=CC(=O)c2c(O)c(Nc3ccc(OC(F)(F)F)cc3)c(Cl)c(O)c21 | 12%
S=c1[nH]nc(Nc2ccc(Cl)cc2)s1 | -9%
Cn1ccnc1Oc1ccc(Cl)cc1 | -11%
BrCc1cccc2ccc3cccc(CBr)c3c12 | -4%
O=C1c2ccccc2-c2nc3ccccc3nc21 | -30%
CCCCCCCCCCCCCCCCCCNC | -4%
Oc1ccc(NCn2c(=S)sc3ccccc32)cc1 | -10%
O=C1C2CC[C@@H]3C(=O)C(Cl)(Cl)[C@@H]3CCC2C1(Cl)Cl (stereo not given in full) | 25%
CC[n+]1ccc2c(C)c3[nH]c4ccc(O)cc4c3c(C)c2c1 | 48%
Cc1ccc(-n2cc(-c3ccc(Cl)cc3)c(C#N)c2N)cc1 | 1%
CC(=O)[O][Bi]([c]1ccccc1)[c]1ccccc1 | 41%

SMILES | growth inhibition
CC1=C(SCCO)C(=O)c2ccccc2C1=O | 1%
C/C(=N\O)C1CC2C=C(C#N)C1N(Cc1ccccc1)C2 (stereo not given) | -3%
CC(Br)C(=O)c1ccc2cc(Br)c3ccccc3c2c1 (stereo not given) | -2%
Nc1nc(-c2cccnc2)cc(-c2cc(-c3cccnc3)nc(N)n2)n1 | 0%
CC(C)=CC(=O)O[C@@H]1CC(C)(C)CC2C3=CCC4[C@]56CC[C@](O)(OC5)C(C)(C)C6CC[C@@]4(C)C3(C)CC[C@]21C(=O)O (stereo not given in full) | 37%
CCC(C)COC(=O)c1ccc(N=Cc2ccc(C=Nc3ccc(C(=O)OCC(C)CC)cc3)cc2)cc1 (stereo not given) | -3%
Oc1cccc2c(Cl)ccnc12 | 99% (active)
O=C(O)c1cccc(-c2c3ccc(=O)cc-3oc3cc(O)ccc23)c1 | 26%
CN(CCc1ccccn1)c1ccc2c(c1)Cc1ccccc1-2 | 11%
Cc1cc(S(=O)(=O)/N=C(/NN)NNc2cccc(C(F)(F)F)n2)c(S)cc1Cl | -1%
O=C1C2C(C(=O)N1c1ccc(OCc3ccccc3)cc1)C1c3ccccc3C2C2CCCCN21 (stereo not given) | 1%
Nc1ccccc1CC(O)C(=O)O (stereo not given) | 5%
O=C(O)C1CCCCC1c1c2ccc(=O)c(O)c-2oc2c(O)c(O)ccc12 (stereo not given) | -26%
Cc1ccc2ccc(O)cc2c1 | -35%
O=C1C(=O)c2ccccc2C=C1[N+](=O)[O-] | 11%
COC(=O)c1ccc(NCC2=CC(=O)C=CC2=O)cc1O | 34%
C(CCSC1=NCCN1)CSC1=NCCN1 (tested in a mixture with another compound) | 39%
N#Cc1c(N)[nH]c2ccc(Sc3ccccc3)cc12 | 0%
CCNc1nnc(CSc2nc(-c3ccccc3)c(-c3ccccc3)[nH]2)s1 | 14%
CC[C@@]1(O)C(=O)OCc2c1cc1n(c2=O)Cc2cc3c(N)cccc3nc2-1 | 79% (active)
